Screens as filed in PubChem.
ST2 IL33 inh = blocks human ST2 binding to IL-33 | 2.3% of 78,000 active | AID 1259354 | AlphaLISA ST2-Fc/biotin-IL-33 interaction, 1 h | inhibition, % for hits at 17 µM; in the data active = inhibition above about 30%
Target sequence (Q01638 whole entry, looked up): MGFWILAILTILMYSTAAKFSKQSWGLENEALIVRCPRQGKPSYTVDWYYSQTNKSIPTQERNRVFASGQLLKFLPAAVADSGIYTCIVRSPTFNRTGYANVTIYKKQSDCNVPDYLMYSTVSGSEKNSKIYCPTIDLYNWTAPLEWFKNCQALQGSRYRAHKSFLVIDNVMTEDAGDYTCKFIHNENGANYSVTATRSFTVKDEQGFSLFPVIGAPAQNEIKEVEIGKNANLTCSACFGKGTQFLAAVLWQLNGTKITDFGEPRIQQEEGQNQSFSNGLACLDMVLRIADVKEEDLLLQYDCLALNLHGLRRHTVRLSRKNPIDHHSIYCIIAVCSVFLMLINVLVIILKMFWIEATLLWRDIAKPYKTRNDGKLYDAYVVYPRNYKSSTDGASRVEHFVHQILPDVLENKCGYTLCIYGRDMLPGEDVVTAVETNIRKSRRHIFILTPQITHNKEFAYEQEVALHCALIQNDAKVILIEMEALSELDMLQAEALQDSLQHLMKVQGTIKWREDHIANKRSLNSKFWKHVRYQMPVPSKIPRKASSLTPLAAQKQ
* hit, by the source's call; i = inactive. The sample as a whole holds a higher share of hits than the screen did.

SMILES | ST2 IL33 inh
O=C(COc1ccccc1)Nc1ccc2n(c1=O)C[C@H]1C[C@@H]2CN(C(=O)C(=O)O)C1 | i
CCn1cc(CNC(C)Cc2ccc(C)cc2)cn1 (stereo unspecified) | i
Cn1nc(-c2cccs2)cc1[C@H]1CN2CC[C@H]1C[C@@H]2CO | i
Fc1ccccc1N1CCN(Cc2ccc(Cl)cc2)CC1 | i
CSc1ccc(C2N(c3ccccn3)C(=O)C3CCCN32)cc1 (stereo unspecified) | i
Cc1cccc(C(C)C)c1NC(=O)CNC(C)Cc1cnccn1 (stereo unspecified) | i
O=C(NC[C@H]1C[C@@H]2CCN1C[C@@H]2CN1CCSCC1)c1ccco1 | i
CC(C)CNC(=S)NC[C@H]1C[C@@H]2CCN1C[C@@H]2c1cc(-c2ccccc2)nn1C | i
Nc1c2c(nc3ccccc13)CCCCC2 | i
O[C@@]12C[C@@H]([C@H]3CO[C@@H]1O3)n1c(nc3ccccc31)N2 | i
Nc1cc2nc3ccccc3nc2cc1O | 56.0%*
CCN1CCN(Cc2ccc(OC)c(C)c2)CC1 | i
COc1ccccc1C(=O)Nc1cccc(N2CCC(NC(C)Cc3cncs3)CC2)c1 (stereo unspecified) | i
COc1ccc(-c2cc([C@H]3CN4CC[C@H]3C[C@@H]4CNC(=O)Nc3ccc(F)cc3F)n(C)n2)cc1OC | i
CCc1ccc(CN2CCN(c3ccccc3OC)CC2)cc1 | 97.0%*
O=C(O)c1[nH]c2ccccc2c1CC(=O)N1CCN(Cc2ccccc2)CC1 | i
O=C(c1cccs1)N1C[C@@H]2C[C@H](C1)c1c(-c3cc4ccccc4s3)ccc(=O)n1C2 | i
O=C(Nc1ccc2n(c1=O)C[C@H]1C[C@@H]2CN(C(=O)Nc2ccc(F)cc2)C1)c1ccco1 | i
Cc1c(C(=O)N2CCC3(CC2)OCCO3)oc2ccc(S(=O)(=O)N3CC(C)CC(C)C3)cc12 (stereo unspecified) | i
O=[N+]([O-])c1ccc(CN2CCN(c3ccc(Cl)cc3)CC2)cc1 | i
O=S(=O)(NC[C@H]1C[C@@H]2CCN1C[C@@H]2CN1CCN(c2ccccc2)CC1)c1ccc(Cl)cc1 | i
Fc1ccc(CN2CCN(c3ccccc3Cl)CC2)cc1 | i
CN(C)CC(=O)N1C[C@@H]2C[C@H](C1)c1ccc(-c3ccc4ccccc4c3)c(=O)n1C2 | i
C#C[C@H]1CN2CC[C@H]1C[C@@H]2CNC(=S)Nc1cccc(C(=O)OC)c1 | i
Cc1ccc(C(CN)CC(=O)O)cc1 (stereo unspecified) | i
SMILES | ST2 IL33 inh
O=C(O)c1cccc2c1NC(C(=O)O)C1CC(Sc3ccccc3[N+](=O)[O-])C(Cl)C21 (stereo unspecified) | 96.0%*
O=C(NCc1ccsc1)c1cn(CC2CCCO2)cc(C(=O)NC2CCCCCCC2)c1=O (stereo unspecified) | i
CO[C@H]1[C@H](O)[C@H](O[C@H]2[C@H](Oc3cccc4c(O)c5c(=O)oc6ccc(C)c7c(=O)oc(c34)c5c67)O[C@H](C)[C@H](O)[C@@H]2O)O[C@@H](C)[C@H]1O | i
S=C(NCCN1CCOCC1)NC[C@H]1C[C@@H]2CCN1C[C@@H]2CN1CCN(c2ncccn2)CC1 | i
COCCNC(=O)[C@H]1CN2CCC1C[C@@H]2Cn1cc(-c2cccc(O)c2)nn1 (stereo partly specified) | i
CN(C)CC(=O)N1C[C@@H]2C[C@H](C1)c1ccc(-c3ccccc3CN(C)C)c(=O)n1C2 | i
C#CCOc1c(I)cc(/C=C/[N+](=O)[O-])cc1OC | i
Cc1ccccc1CN1CCN(c2cccc(Cl)c2)CC1 | i
COc1ccc(-c2ccc(=O)n3c2[C@@H]2C[C@@H](CN(S(=O)(=O)c4ccc(C)cc4)C2)C3)cc1 | i
N#CC1=C(N)Oc2n[nH]c(C(F)(F)F)c2C1c1ccc(F)cc1 (stereo unspecified) | i
Cn1nc(-c2cccs2)cc1[C@H]1CN2CC[C@H]1C[C@@H]2CNC(=O)N1CCOCC1 | i
CN(N=O)c1ccc(O)c(O)c1 | 69.0%*
COc1cc(/C=C/[N+](=O)[O-])c(OC)cc1C | 42.0%*
CC[C@H]1CN2CC[C@H]1C[C@@H]2CNC(=S)Nc1ccc(OC)cc1 | i
COc1ccc(N2CCN(Cc3ccc(Cl)cc3Cl)CC2)cc1 | 36.0%*
COc1ccc(OC)c(CN2CCN(c3ccccc3C)CC2)c1 | i
COc1ccc(-n2c(/C=C/c3ccccc3)nc3ccccc3c2=O)cc1OC | i
COc1ccc(N=Cc2cc3c(cc2O)OC(N)=C(C#N)C3c2ccco2)cc1 (stereo unspecified) | 30.0%*
Cc1cccc(CN2CCN(C)CC2)c1 | i
O=[N+]([O-])c1ccc(N2CCN(Cc3ccc(F)c(Br)c3)CC2)cc1 | 31.0%*
CC(=O)NCCNC(=O)[C@H]1CN2CCC1C[C@@H]2Cn1cc(-c2cccc(N)c2)nn1 (stereo partly specified) | i
Cc1o[nH]c(=O)c1CC(N)C(=O)O (stereo unspecified) | i
O=c1c2ccccc2nc(/C=C/c2ccccc2)n1-c1ccccc1F | i
CCOc1ccc(CN2CCN(c3ccccc3C)CC2)cc1 | i
COc1ccc(-c2cc([C@H]3CN4CC[C@H]3C[C@@H]4CNC(=O)NC3CCCCC3)n(C)n2)cc1OC | i
SMILES | ST2 IL33 inh
Cc1cccc2c(CCNC(C)CN3CCOCC3)c[nH]c12 (stereo unspecified) | i
COc1ccc(CN2CCN(c3ccc(F)cc3)CC2)c(OC)c1 | i
COc1ccc(CN2CCN(CCO)CC2)cc1C | i
Cc1ccccc1CN1CCN(c2ccc([N+](=O)[O-])cc2)CC1 | 36.0%*
COc1ccc(Cl)cc1/C=C/[N+](=O)[O-] | 97.0%*
CC(Nc1ccc([N+](=O)[O-])c2cccnc12)c1ccc(Br)cc1 (stereo unspecified) | 40.0%*
Cc1c(C(=O)N2CCC3(CC2)OCCO3)oc2ccc(S(=O)(=O)N3CCCCCC3)cc12 | i
COc1ccc(/C=C/c2nc3ccccc3c(=O)n2-c2ccccc2OC)cc1 | 32.0%*
CC(C)(C)c1ccc(OCCNc2ccc([N+](=O)[O-])c3cccnc23)cc1 | 55.0%*
C=C[C@H]1CN2CC[C@H]1C[C@@H]2CNC(=S)NCCOC | i
COCc1cn(C[C@H]2C[C@@H]3CCN2C[C@@H]3C(=O)NC(C)C)nn1 | i
Fc1ccc(CN2CCN(c3ccccc3)CC2)c(F)c1 | i
COc1ccc(-c2cc([C@H]3CN4CC[C@H]3C[C@@H]4CNCc3cccc(C#N)c3)n(C)n2)cc1 | i
Fc1ccc(N2CCN(Cc3ccccc3)CC2)cc1 | i
Fc1ccc(CN2CCN(c3ccccc3)CC2)cc1 | i
CN(C)c1ccc(CN2CC=C(c3ccc(F)cc3)CC2)cc1 | 40.0%*
CCNC(=O)NC[C@H]1C[C@@H]2CCN1C[C@@H]2c1cc(-c2ccco2)nn1C | i
N#CC1=C(N)Oc2n[nH]c(-c3ccc(F)cc3)c2C1c1ccc(F)cc1 (stereo unspecified) | 32.0%*
O=C(NC[C@H]1C[C@@H]2CCN1C[C@@H]2CN1CCN(c2ccccn2)CC1)c1ccc(C(F)(F)F)cc1 | i
O=S(=O)(NC[C@H]1C[C@@H]2CCN1C[C@@H]2CN1CCSCC1)c1ccccc1 | i
c1ccc(CN2CCN(c3ccccc3)CC2)cc1 | i
Cc1nc(-c2ccc(N(C)C)cc2)cc([C@H]2CN3CC[C@H]2C[C@@H]3CNC(=S)Nc2ccc(F)cc2)n1 | i
O=C(Nc1ccon1)c1cccn(Cc2ccc(Br)cc2)c1=O | i
Cn1nc(-c2cccs2)cc1[C@H]1CN2CC[C@H]1C[C@@H]2CNC(=O)Nc1cccc(C#N)c1 | 35.0%*
O=[N+]([O-])c1cc(Cl)ccc1N1CCN(Cc2ccccc2)CC1 | 31.0%*
NC(Cc1cc(O)c(O)cc1O)C(=O)O (stereo unspecified) | 95.0%*
